# Source: PubChem
# ClpP mod = qHTS Assay for Activators of ClpP; purified B. subtilis ClpP, FRET peptide cleavage, 20 min; Potency, µM (top dose mostly 57.5 µM), without a hit: at the top dose activity change, negative = active; 340,000 compounds, 1.9% hits; AID 651965, 2013; ATP-dependent Clp protease proteolytic subunit (Bacillus subtilis (strain 168)), P80244; active = well fitted falling curve with a large enough effect; inconclusive = small, poorly fitted or top-dose-only effect; inactive = no such curve, though single readings can be large or run the other way; note: the source files actives as falling curves though it sought activators and does not explain the sign; nearly all actives have a fitted effect of over 65% in size
# Target sequence (P80244 whole entry, looked up): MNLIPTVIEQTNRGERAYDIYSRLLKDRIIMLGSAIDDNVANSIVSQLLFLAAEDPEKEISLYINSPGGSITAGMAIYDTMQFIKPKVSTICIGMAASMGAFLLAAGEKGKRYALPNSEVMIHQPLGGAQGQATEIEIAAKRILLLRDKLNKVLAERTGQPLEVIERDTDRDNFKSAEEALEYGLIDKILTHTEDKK
#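 ClpP 10 microg/mL final, pH 8 Tris/KCl buffer with BSA, glycerol, Tween-20; compound pinned in; FRET-FV substrate; RT 20 min; Ex320/Em430; ΔFRET vs ADEP 5.8 microM, DMSO, no enzyme.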
# TDP1 block = blocks human tyrosyl-DNA phosphodiesterase 1. Q9NUW8. recombinant TDP1, AlphaScreen DNA substrate cleavage. Potency, µM (doses to about 130 µM), for the others: at the highest dose activity change, negative = inhibition, most hits filed as inhibitors. 350,000 compounds, 0.28% hits. AID 485290; note: % is set by controls: 0 for no effect and ±100 for the full control effect; nearly all actives have a fitted effect of over 40% in size
#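 Recombinant human Tdp1 (E. coli-expressed, 1 nM final) preincubated with compounds 15 min at room temperature, then 5'-biotin/3'-phosphotyrosine-FITC DNA substrate (15 nM final) added for 5 min. AlphaScreen beads (10 ug/ml final) added 10 min; cleavage lowers signal.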
# DT40 TDP1 CPT = growth inhibition of DT40 Tdp1-/-;hTDP1 cells with camptothecin (screen for TDP1 inhibitors). chicken DT40 Tdp1-/-;hTDP1 cells + 20 nM CPT, ATP luminescence, 48 h. AID 686979. 420,000 compounds, 12% hits. Potency, µM (doses to about 46.2 µM), for the others: at the top dose activity change, negative = growth inhibition, usual class: inhibitors; note: % is set by controls: 0 for no effect and ±100 for the full control effect; nearly all actives have a fitted effect of over 55% in size
#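 Cell growth measured by CellTiter-Glo luminescence after a minimum 48 h, 37 C compound exposure with 20 nM CPT in Tdp1-knockout DT40 cells stably expressing hTDP1, seeded 400/well; qHTS titration format.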
# DT40 TDP1 no CPT = qHTS for Inhibitors of human tyrosyl-DNA phosphodiesterase 1 (TDP1): qHTS in cells in absence of CPT | DT40 Tdp1-/- hTDP1 cells, no CPT, ATP luminescence, 48 h | Potency, µM (top dose mostly 46.2 µM), for the others: at the highest dose activity change, negative = growth inhibition, hits mostly inhibitors | 420,000 compounds, 15% hits | AID 686978, 2013; note: % is set by controls: 0 for no effect and ±100 for the full control effect; nearly all actives have a fitted effect of over 55% in size
#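 Compound effects on proliferation are scored in DT40 Tdp1-/-;hTDP1 cells in the absence of CPT. ATP levels (CellTiter-Glo luminescence) are recorded after a ≥48 hr, 37 °C incubation.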
# * marks the source's active call; other numbers are inactive results; ? = inconclusive; · = no result given; [ ] = remark or other dose. This is a sample that favours compounds with a hit; in the whole collection about 17% have one here. Unless noted, calls come from the whole dose curve; as a rule, active = well fitted curve in the direction sought with a large enough effect; inconclusive = small, poorly fitted or top-dose-only effect, or another doubt; inactive = no such curve, though single readings can be large; an effect the other way counts as inactive or inconclusive. Potency is the fitted concentration of half-maximal effect.
SMILES,ClpP mod,TDP1 block,DT40 TDP1 CPT,DT40 TDP1 no CPT
COC(=O)c1ccccc1NC(=O)c1cc2sccc2n1C,31.6µM*,2.4%,-3.0%,-14.8%
CC1(Cc2ccc(F)c(Cl)c2)C(=O)Nc2c(Cl)cccc21 (configuration not stated),0.7%,·,?,16.4µM*
CCN1CCN(Cc2ccc(C(=O)Nc3ccc(C)c(NCc4cnc(NC(=O)OC)cn4)c3)cc2C(F)(F)F)CC1,-4.6%,·,?,-29.8%
COc1cc2c(cc1OC)C(C)N(C(=O)c1cc3c(C)cc(C)cc3[nH]1)CC2 (configuration not stated),-9.9%,9.2%,16.4µM*,16.4µM*
Cc1ccc2oc(-c3ccc(Cl)c(NC(=O)c4ccc(-c5ccccc5[N+](=O)[O-])o4)c3)nc2c1,-0.2%,-1.9%,-12.8%,-19.1%
COc1ccc(C2=Nc3ccccc3N(C(=O)c3ccc4ncccc4c3)C2C(=O)NC2CCCC2)cc1 (configuration not stated),-10.5%,·,8.2µM*,9.2µM*
Cc1cccc(C(=O)N/N=C/c2ccccn2)c1,-0.9%,3.1%,?,14.6µM*
C/C(Cl)=C\Cn1c(N2CCCC2)nc2c1c(=O)n(C)c(=O)n2C,-1.9%,·,-12.3%,?
CCCCNCCCOc1cc(Cl)ccc1Cl,0.4%,1.1%,?,?
COc1ccc(C2N(Cc3ccccc3)C(=O)c3ccccc3N2C)cc1COc1ccc(NC(C)=O)cc1 (configuration not stated),·,-10.4%,·,·
COc1ccc(/C=C/C(=O)N2CCc3c(cnc(C)c3CNS(=O)(=O)c3cccs3)C2)cc1,·,·,0.2%[9.04 µM],?
CCOc1ccc(NC(=O)CCCn2c(C)c3cnn(-c4ccccc4)c(=O)c3c2C)cc1,-22.7%,5.1%,?,?
Cc1ccc(S(=O)(=O)N2CCCCC2)cc1NC(=O)c1ccc(Cl)nc1,-1.4%,-0.2%,?,?
CC(=O)c1cccc(NC(=O)Cn2nc(C(F)(F)F)c3c2CCC3)c1,-0.2%,2.1%,?,-20.9%
Cc1occc1C(=O)Nc1cccc([N+](=O)[O-])c1,1.0%,3.2%,-2.3%,-24.2%
COc1ccc(-c2csc(NC(=O)CSc3nc(SC)ns3)n2)cc1,-1.0%,5.9%,?,23.1µM*
CC(=O)Nc1cc(-c2ccccc2)cn2c(-c3ccc(F)cc3)cnc12,-11.4%,·,?,?
CC(C)Cc1nc2oc3c(NCCCN4CCOCC4)ncnc3c2c2c1CCC2,?,1.0%,15.8µM*,?
Cc1nc(N)[nH]c(=O)c1CCCNS(=O)(=O)c1ccc([N+](=O)[O-])cc1,-3.0%,·,-13.2%,-2.6%
O=C1c2ccccc2-c2c1c1ccccc1c(=O)n2CCO,-2.1%,·,6.51µM*,7.31µM*
COc1cc(-c2nc3ccc(C)cn3c2Nc2ccc3c(c2)OCCO3)ccc1O,-3.8%,10.5%,?,?
O=C(Nc1ccc(F)c(Cl)c1)c1csc([C@H]2C[C@H](O)[C@@H](CO)O2)n1,-2.5%,·,20.6µM*,?
Cc1noc(C)c1S(=O)(=O)N1CCC(C(=O)N2CCC(C)CC2)CC1,-0.3%,2.9%,-10.9%,2.3%
Cc1ccccc1NC(=O)c1cccc2c1C(=O)N(C1CCCCC1)C2,0.7%,1.0%,?,?
Cc1cccnc1-c1cccc2c1OC(CNC(=O)Cn1cncn1)C2 (configuration not stated),·,·,5.0%[9.04 µM],-3.8%
SMILES,ClpP mod,TDP1 block,DT40 TDP1 CPT,DT40 TDP1 no CPT
CNC(=O)N1c2ccccc2CCc2ccccc21,-2.0%,·,-23.5%,?
S=c1[nH]nc(-c2cc(-c3ccccc3)n[nH]2)n1/N=C/C=C/c1ccccc1,1.8%,4.7%,?,?
CCN1C(=NCC(C)C)N[C@@H](c2cccc(C(F)(F)F)c2)C(C(=O)OC)=C1C,-1.3%,·,?,20.6µM*
COc1nc2c(c(-c3cc(Br)cs3)c1C#N)Cc1ccccc1-2,-39.7%,-3.8%,?,25.9µM*
CC(Nc1cccc2ccccc12)C(=O)N/N=C/c1ccccn1 (configuration not stated),-1.6%,5.6%,25.9µM*,20.6µM*
Cc1ccc(C2(c3ccc(C)cc3)CC2C(=O)Nc2ccc([N+](=O)[O-])cc2O)cc1 (configuration not stated),1.3%,9.2%,3.66µM*,2.59µM*
Cc1ccc(/C=N\NC(=O)c2ccc3c(c2)OCO3)o1,-4.3%,1.1%,7.1%,20.3%
Cc1cc(N/N=C/c2ccccc2F)nc(NCc2ccccc2)n1,0.1%,0.0%,?,11.6µM*
OC(c1cccc(Cl)c1)c1ncc(-c2ccccc2Cl)[nH]1 (configuration not stated),-2.3%,·,?,?
Cc1ccc(-c2nnc(Nc3cccc(Cl)c3)c3ccccc23)cc1S(=O)(=O)NCC1CCCO1 (configuration not stated),-22.2%,·,23.1µM*,4.11µM*
Clc1ccc(-c2ccn[nH]2)cc1,2.9%,8.1%,1.4%,-7.2%
Cc1ccc(Cn2c(C(=O)O)c(CNCc3ccccc3Cl)c3ccc(C)cc32)cc1,-8.0%,2.6%,23.1µM*,?
CCCC[n+]1c(C)sc2ccc(C)cc21,2.1%,4.8%,?,?
CS(=O)(=O)N(Cc1ccc(C(=O)NN=C2CCCC2)cc1)c1ccccc1,-1.0%,-2.3%,-23.6%,?
CC(C)N1CCC1(C)C(=O)Nc1ccc(-n2cccc2)cc1 (configuration not stated),-0.6%,·,14.6µM*,?
O=C(c1cc2nc(-c3ccccc3)cc(C(F)(F)F)n2n1)N1CCOCC1,-7.6%,-2.2%,-21.5%,-19.0%
COc1ccc2c(c1)O[C@H](c1ccc3c(c1)OCO3)[C@@H](OC(=O)NC1CCCC1)C2=O,·,4.4%,·,·
N#CC1(O)CCCCC1,·,8.2%,·,·
COc1ccc(C(=O)Oc2ccc(C(c3c(C)[nH][nH]c3=O)c3c(C)[nH][nH]c3=O)cc2)cc1,0.2%,·,-9.6%,-14.6%
CCOc1ccc(Oc2ccccc2NC(=O)CSCC(=O)Nc2cc(C)on2)cc1,-2.7%,0.2%,23.1µM*,13µM*
C=C1C[C@H]2[C@@H]3CCc4cc(OC)ccc4[C@H]3CC[C@]12C,2.8%,-11.7%,-15.5%,4.6%
O=C1NC(=S)/C(=C\c2ccc(-c3ccccc3Cl)o2)S1,-0.4%,5.6%,23.1µM*,13µM*
COc1ccc(NS(=O)(=O)c2cc(C(=O)N3CCC3)ccc2C)cc1,0.9%,4.1%,-6.6%,14.0%
O=C(Nc1ccn(CCOC(=O)c2ccccc2)c(=O)n1)c1ccccc1,-0.7%,·,-7.1%,-29.3%
CCC(=O)c1ccc(N2CCN(C(=O)c3cccc(F)c3)CC2)c(F)c1,·,3.7%,?,13µM*
